High-throughput results from PubChem BioAssay.
Rows were chosen to be rich in hits. Some 4.1% of all compounds tested hit in one or more screens of this group.
DAX1 inh-1 – inhibitors of DAX1 repression of SF-1 activated StAR promoter; HEK293T StAR-luciferase reporter, SF-1/DAX-1 repression relief; 370,000 compounds, 1.1% hits; inhibition, % at 6.8 µM;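 active = inhibition above the mean over all tested compounds plus 3 SD, cut at about 3.6% in these data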;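 also: 0% = DAX-1 cells with DMSO and 100% = cells lacking DAX-1 with DMSO; higher inhibition means more luminescence from relief of DAX-1 repression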
hgDAF-12 ag – activates the H. glycines DAF-12 receptor ligand-binding domain | HEK293 GAL4-hgDAF12 UAS-luciferase reporter, agonist luminescence; normalized to butyrate control | activation, % at 6.8 µM | 370,000 compounds, 1.8% hits | AID 687014;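 active = activation above a cutoff set at the mean of all screened compounds plus 3 SD, cut at about 10% in these data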;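 also: 0% = DMSO wells and 100% = sodium butyrate wells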
hcDAF12 agonist – activators of H. contortus DAF-12 nuclear receptor; activation, % at 6.8 µM; HEK293 hcDAF-12 lit1-tk-luc reporter, luminescence; 0% DMSO, 100% Δ7-dafachronic acid; 370,000 compounds, 1.4% hits; AID 652067;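 active = activation above the mean of all tested compounds plus 3 SD, cut at about 5.5% in these data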;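 also: 100% = response to 3 µM Δ7-dafachronic acid high control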
DAX1 inh-2 – NR0B1 (DAX1) inhibition. P51843. HEK293 Gal4-DAX1 luciferase reporter, luminescence. inhibition, % at 6.75 µM. 340,000 compounds, 0.99% hits;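 active = inhibition above the mean over all tested compounds plus 3 SD, cut at about 4.2% in these data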;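 also: 0% = DAX1-transfected cells with DMSO and 100% = empty-vector control cells with DMSO; inhibition shows as a rise in luminescence from relieved DAX1 repression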
Target sequence (P51843 207-470 limits assumed): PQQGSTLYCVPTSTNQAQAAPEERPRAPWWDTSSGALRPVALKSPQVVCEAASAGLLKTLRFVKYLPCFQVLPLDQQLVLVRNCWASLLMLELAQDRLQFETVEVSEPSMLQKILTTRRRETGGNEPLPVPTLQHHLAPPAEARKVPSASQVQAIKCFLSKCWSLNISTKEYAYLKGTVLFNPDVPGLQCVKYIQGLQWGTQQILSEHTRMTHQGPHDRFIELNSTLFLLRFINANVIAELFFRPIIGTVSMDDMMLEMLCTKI
ssDAF-12 act – activates DAF-12 receptor from parasite S. stercoralis | HEK293 ssDAF-12/GRIP1 lit1-tk-luc reporter, luminescence; % of 3 µM dafachronic acid response | activation, % at 6.8 µM | 370,000 compounds, 1% hits;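 active = activation above the mean over all tested compounds plus 3 SD, cut at about 0.9% in these data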;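 also: 0% = DMSO-only wells and 100% = 3 µM delta7-dafachronic acid wells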
* = called active by the depositor; nt = not tested or not shown.

SMILES	DAX1 inh-1	hgDAF-12 ag	hcDAF12 agonist	DAX1 inh-2	ssDAF-12 act
O=C(Nc1sc2c(c1C(=O)O)CCC2)c1cccs1	1	4	5.7*	2	-1
N#C/C(=C\c1ccc(N2CCOCC2)o1)C(=O)Nc1ccc(O)cc1	0	2	0	nt	-1
CC1(C)C/C(=N\O)C(C(O)c2cccc([N+](=O)[O-])c2)C(C)(C)N1 (centres undefined)	0	1	-2	6.2*	0
CCN(CC(=O)Nc1c(F)cccc1F)C(=O)c1cc(C)nc2ccccc12	-1	0	2	1	1.0*
Cc1cccc(C(=O)Nc2ccccc2SCC(=O)Nc2ccc(C)c(Cl)c2)c1	0	5	6.5*	1	0
O=C(CSc1nc2ccccc2o1)NCc1n[nH]c(=O)c2ccccc12	1	6	6.2*	2	0
COc1cccc(C2N(c3ccc(Cl)cc3)C(=O)C3CCCN32)c1 (centres undefined)	1	-1	2	6.4*	0
COc1ccccc1N(CC(N)=O)S(=O)(=O)c1ccc(C)cc1	0	3	0	0	1.1*
O=C1c2ccccc2C(=O)c2c(NCc3cccnc3)cccc21	-1	4	-1	0	-1
Cc1cc(Nc2ccccc2Br)n2nc(C)nc2n1	-1	3	0	1	-1
CCCCCCCCS(=O)C1CS(=O)(=O)CC1O (centres undefined)	0	0	0	4.7*	-2
Cc1nc(Nc2ccc3c(c2)OCCO3)c2oc3ccccc3c2n1	0	-3	-1	0	-1
COc1ccccc1OCc1nnc(SCC(=O)Nc2ccc(N3CCOCC3)cc2)n1C	-1	7	0	4.8*	-1
Cc1nc(NC(=O)c2ccc(Cl)cc2)sc1Cc1ccc2c(c1)OCO2	0	4	-2	0	0
Nn1c(-c2ccccc2)nc2cc(Cl)ccc2c1=O	1	5	5.7*	1	1.9*
O=C(Nc1cnc2ccccc2c1)c1cccc(-n2cnnn2)c1	1	9	6.3*	3	0
CCOC(=O)C(C)Sc1ccc2nnc(CCNS(=O)(=O)c3ccccc3)n2n1 (centres undefined)	0	0	-1	5.8*	-1
O=C1C2C3CCC(O3)C2C(=O)N1c1cccc(O)c1 (centres undefined)	0	5	4	-1	0.9*
O=C1OCC2=C1C(c1ccc(F)cc1)c1cc3c(cc1N2)OCCO3 (centres undefined)	2	-8	0	1	0
CCOc1ccc(-c2noc(-c3csc([C@@H]4C[C@H](O)[C@@H](CO)O4)n3)n2)cc1	-1	2	1	nt	-2
CC(C)(C)c1ccc(S(=O)(=O)NNC(=O)c2cc3ccccc3[nH]2)cc1	1	8	6.5*	-1	0
CC(=O)Oc1cc(O)c2c(=O)c(OC(C)=O)c(-c3ccc(OC(C)=O)c(OC(C)=O)c3)oc2c1	nt	nt	nt	4.5*	nt
CC(C)n1c(=N)c(C(=O)NCCc2ccccc2)cc2c(=O)n3ccccc3nc21	0	6	2	-1	-1
Cc1c(C2N3CC4(C)CN2CC(C)(C3)C4=O)c2ccccc2n1C (centres undefined)	0	1	-1	0	-1
O=C1CSC(=S)N1N=Cc1c(O)ccc2ccccc12	2	4	4	3	1.0*
SMILES	DAX1 inh-1	hgDAF-12 ag	hcDAF12 agonist	DAX1 inh-2	ssDAF-12 act
COc1ccc(CNC2CCC23CCC(C)CC3)cc1 (centres undefined)	nt	0	-1	nt	-1
CSCCC(NS(=O)(=O)c1ccc2c(c1)oc(=O)n2C)C(=O)NC1CCN(Cc2ccccc2)CC1 (centres undefined)	1	10	6.4*	-1	0
CCN(c1ccc(OC)cc1)S(=O)(=O)N1CCCC(C(=O)NC(C)c2ccccc2)C1 (centres undefined)	0	0	-1	nt	-1
O=C(COc1ccc(Cl)cc1)Nc1ccc(Cl)cn1	2	5	0	1	-1
C/C(=N\Nc1ccc([N+](=O)[O-])cc1)c1cc2ccccc2o1	0	4	6.4*	0	-1
CCOC(=O)c1c(C)[nH]c(C(=O)OCC(=O)N(C)CC(=O)Nc2ccccc2Cl)c1C	-3	2	3	-1	1.0*
CN(C)S(=O)(=O)c1cccc(C(=O)N2CCN(Cc3ccccc3)CC2)c1	-1	0	-2	1	-1
O=C1C(=O)N(CCO)C(c2ccccc2[N+](=O)[O-])/C1=C(\O)c1ccccc1 (centres undefined)	0	3	2	0	0
O=C(/C=C/c1c(F)cccc1Cl)Nc1ccc(S(=O)(=O)Nc2ncccn2)cc1	1	2	2	0	0
CCN(CC)CCN1C(=O)C(=O)/C(=C(/O)c2ccc(F)cc2)C1c1cccnc1 (centres undefined)	0	0	-1	5.0*	-1
S=C(c1ccc(-c2ccc(Br)cc2)o1)N1CCCCC1	3	10	1	2	-1
Cc1cccc(N2CCN(C(=O)c3cc4c(=O)n(C)c5ccccc5c4n3C)CC2)c1C	1	-2	-2	-1	1.9*
COc1ccc(-c2ccc(C(=O)Nc3ccc4c(c3)OCO4)c3occc23)c(C)c1	3	13*	3	nt	0
O=C(CCSc1ccc(Br)cc1)c1ccc(O)cc1	0	3	1	0	-1
COc1ccc(-n2c(SCc3ccc([N+](=O)[O-])cc3)nnc2-c2ccc(C)cc2)cc1	-1	-3	0	0	-1
CCOc1cccc(C=NNc2nc(=O)cc(C(=O)OC)s2)c1O	-1	0	0	nt	-1
O=C(CSc1nccc(-c2cccs2)n1)Nc1ccc(Cl)cc1	-1	0	3	-1	-1
O=C(CSc1cn[nH]n1)Nc1nc2ccccc2s1	1	5	6.0*	1	0
COc1ccc(CCc2nnc(CCC(=O)N(C)Cc3ccnc4ccccc34)o2)cc1	-2	-1	-4	-4	-2
N#CC1=C(N)SC(N)=C(C#N)C1c1ccnc2ccccc12	0	-1	3	0	0
COc1cccc(C(C(=O)NCc2ccccc2)N2CCN(C(=O)C3CCCO3)CC2)c1OC (centres undefined)	1	-3	0	nt	0
O=c1c2sc(-c3ccccc3)cc2nc2n1CCC2	4.3*	13*	5.8*	-1	0.9*
COc1ccc(Nc2cc(C)c3c(O)cccc3n2)cc1	0	12*	1	1	-1
CC(C)(C)OC(=O)N1CCN(C(=O)c2[nH]cnc2C(=O)Nc2cccc(Cl)c2)CC1	0	4	0	5.9*	-1
COc1ccc(-n2c(C)cc(/C=C3\SC(=S)NC3=O)c2C)cc1	0	0	0	2	-1
